Sampled rows, rich in hits. Any-hit rate of the full collection: about 1.3%.
gsp antag = antagonists of gsp mutant (McCune-Albright syndrome) | gsp-mutant cells, cAMP HTRF, 30 min | Potency, µM (doses to about 76.9 µM), for the others: at the top dose activity change, negative = inhibition, hits mostly inhibitors | 0.4% of 340,000 active; calls by dose curve; cell line not stated here;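 note: intracellular cAMP measured with PDE inhibitor Ro 20-1724 present during compound exposure; potency is the fitted concentration of half-maximal effect; % is set by controls: 0 for no effect and ±100 for the full control effect; nearly all actives have a fitted effect of over 65% in size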
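HTRF cAMP read-out (cAMP-d2 plus anti-cAMP antibody-K in lysis buffer, 30 min RT). Before lysis, cells are exposed to compounds with […] for 30 min at 37C in DPBS containing Ca/Mg, BSA and Tween 20.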
RXFP1 ag = RXFP1 (human) receptor agonism; HEK293T-RXFP1 cAMP TR-FRET, 30 min; response scale: percent of porcine relaxin response, buffer zero; Potency, µM (titrated, usually from 57.5 µM), for the others: top-dose activation, most hits filed as activators; 0.3% of 370,000 active; active = well fitted activation curve with a large enough effect; inconclusive = small, poorly fitted or top-dose-only effect; note: potency is the fitted concentration of half-maximal effect; % is set by controls: 0 for no effect and ±100 for the full control effect; nearly all actives have a fitted effect of over 60% in size
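HEK293T cells stably expressing RXFP1 were pretreated with the PDE4 inhibitor Ro 20174, exposed to compounds for 30 min at 37C, lysed, and cAMP was read by TR-FRET. Data normalized to buffer (basal) and 29 nM porcine relaxin (100%).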
pAkt inh = inhibitors of Akt phosphorylation | activity change, % for hits at 50 µM | Neuro2A IGF-stimulated pAkt S473 HTRF, 20 min; stronger effect = lower value | AID 651550 | 0.32% of 360,000 active; in the data active = activity change below about -80%; inconclusive = mostly about -51% to -80%; note: % is set by controls: 0 for no effect and ±100 for the full control effect
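Single-point screen (50 µM final compound) in Neuro2A cells stimulated 20 min with 6 nM IGF at 37 deg C. After lysis, Ser473-phosphorylated Akt read by HTRF (ex 330 nm, em 615/665 nm) as the 665/615 ratio.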
RXFP1 antag = RXFP1 (human) relaxin receptor antagonism; 0.59% of 350,000 active; activity change, negative = inhibition, % at 57.5 µM; Q9HBX9; HEK293-RXFP1, relaxin-stimulated cAMP HTRF, 30 min; stronger effect = lower value;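 active = activity change of -60% or lower, but not beyond a set lower limit; inconclusive = change between -60% and -40%, or beyond the set limit; inactive = change above -40%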; note: % is set by controls: 0 for no effect and ±100 for the full control effect
TSHR antagonist = blocks TSH signaling through the human TSH receptor | P16473 | TSHR-expressing cells, TSH-stimulated cAMP HTRF, 2 h; stronger effect = lower value | activity change, negative = inhibition, % at 11.5 µM | 0.2% of 330,000 active | AID 504810;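 active = activity change below a set negative limit, meaning inhibition stronger than a set level, cut at about -70% in these data; inconclusive = activity change between two set negative limits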; note: % is set by controls: 0 for no effect and ±100 for the full control effect
Target sequence (P16473 whole entry, looked up): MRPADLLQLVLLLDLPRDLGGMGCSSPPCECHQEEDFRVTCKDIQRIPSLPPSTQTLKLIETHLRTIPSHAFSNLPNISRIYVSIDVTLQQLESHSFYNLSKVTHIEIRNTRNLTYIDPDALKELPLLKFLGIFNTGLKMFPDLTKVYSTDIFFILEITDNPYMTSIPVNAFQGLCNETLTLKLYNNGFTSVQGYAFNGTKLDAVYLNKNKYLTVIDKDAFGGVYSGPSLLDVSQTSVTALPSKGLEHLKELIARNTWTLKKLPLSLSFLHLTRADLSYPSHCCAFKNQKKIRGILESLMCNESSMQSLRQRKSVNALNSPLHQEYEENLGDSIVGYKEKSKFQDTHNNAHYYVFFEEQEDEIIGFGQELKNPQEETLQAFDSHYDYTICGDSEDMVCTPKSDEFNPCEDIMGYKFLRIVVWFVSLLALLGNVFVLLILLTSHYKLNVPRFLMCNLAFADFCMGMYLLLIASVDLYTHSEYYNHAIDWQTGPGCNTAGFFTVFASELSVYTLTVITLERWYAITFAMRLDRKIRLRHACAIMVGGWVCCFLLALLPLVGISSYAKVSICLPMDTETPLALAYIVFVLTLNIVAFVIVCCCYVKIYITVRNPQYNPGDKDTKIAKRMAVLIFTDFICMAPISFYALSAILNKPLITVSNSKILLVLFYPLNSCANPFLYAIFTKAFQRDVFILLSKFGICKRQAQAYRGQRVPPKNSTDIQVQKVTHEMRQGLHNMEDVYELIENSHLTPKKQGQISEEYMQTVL
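Freshly harvested TSHR cells receive pin-tooled compound, then EC80 TSH at 4nM final. After 2 hours at 37 deg C, antibody in lysis buffer and cAMP-d2 are added; 30 minutes at ambient temperature precede the HTRF read.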
gsp ag = activates gsp, the McCune-Albright syndrome mutation; Potency, µM (series often up to 76.9 µM), for inactives: at the top dose activation (cAMP increase), most hits filed as activators; AID 624287; gsp mutant cells, cAMP HTRF, 30 min; 0.13% of 340,000 active; active = well fitted activation curve with a large enough effect; inconclusive = small, poorly fitted or top-dose-only effect, or another doubt; inactive = no such curve, though single readings can be large or run the other way; cell line not stated here;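 note: phosphodiesterase inhibitor Ro 20-1724 added with compounds to block cAMP breakdown; potency is the fitted concentration of half-maximal effect; nearly all actives have a fitted effect of over 60% in size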
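Cells stably selected in G418 were plated at 2000/well, grown 16-24 hr, then given compounds in DMSO with the PDE inhibitor […] (300 uM solution added) for 30 min at 37C; cAMP was read by HTRF.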
Numbers without * were called inactive; [ ] = another dose, or the depositor's remark.

`Cc1c(C(=O)Nc2nc(-c3ccc(F)cc3)ns2)oc2ccc(Cl)cc12` gave RXFP1 ag -4% and RXFP1 antag -2.
`S=c1[nH]cnc2scc(-c3ccccc3)c12` gave gsp antag -4%, RXFP1 ag 2%, pAkt inh inactive, RXFP1 antag -73*, TSHR antagonist -6 and gsp ag 6%.
Screening O=C(NCc1ccncc1)C(=O)NCC1OCCN1S(=O)(=O)c1ccc(F)cc1 (stereo unspecified) returned gsp antag 5%, RXFP1 ag 1%, pAkt inh inactive, RXFP1 antag 3, TSHR antagonist -3 and gsp ag -52%.
`COc1cccc(C(=O)/C=C/Nc2cc(C)ccc2O)c1` gave gsp antag inconclusive, RXFP1 ag 3%, pAkt inh inactive, RXFP1 antag -78*, TSHR antagonist -1 and gsp ag inconclusive.
O=C(CSc1nc2ccsc2c(=O)n1CC1CCC(C(=O)O)CC1)c1ccc(F)cc1 (stereo unspecified) was read as gsp antag inconclusive, RXFP1 ag 3%, pAkt inh inactive, RXFP1 antag -8, TSHR antagonist -15 and gsp ag inconclusive.
For COc1ccc2nc(N3CCN(C(=O)c4ccco4)CC3)sc2c1 the results were RXFP1 ag -1% and RXFP1 antag -24.
For Cc1cccc(Nc2nc(N)c([N+](=O)[O-])c(N3CC(C)CC(C)C3)n2)c1 (stereo unspecified) the results were gsp antag -15%, RXFP1 ag 0%, pAkt inh inactive, RXFP1 antag -26, TSHR antagonist -5 and gsp ag -3%[15.4 µM].
C/C=C(/C)C(=O)OC1CC(C)(C)C[C@H]2C3=CC[C@@H]4[C@@]5(C)CCC(O[C@@H]6O[C@@H](C(=O)O)[C@@H](O)C(O[C@@H]7OC[C@H](O)[C@@H](O)[C@@H]7O[C@@H]7OC(CO)C(O)[C@@H](O)[C@@H]7O)C6O[C@@H]6OC(CO)C(O)C(O)C6O)[C@@](C)(CO)[C@@H]5CC[C@]4(C)[C@]3(C)CC(O)[C@@]12CO (stereo partly specified) was read as gsp antag 50µM*, pAkt inh inactive and TSHR antagonist -15.
Cc1ccc(-c2cc(-c3nnc(SCC(=O)N(C)CCC#N)n3N)c3ccccc3n2)cc1 was read as gsp antag -18%, RXFP1 ag 3%, pAkt inh -115%*, RXFP1 antag -11, TSHR antagonist -7 and gsp ag 0%.
`CC(C)C(=O)N(c1cc2sc(=O)oc2c2ccccc12)S(=O)(=O)c1cccs1` gave gsp antag -18%, RXFP1 ag -2%, pAkt inh inactive, RXFP1 antag -68*, TSHR antagonist -13 and gsp ag -36%.
O=C1c2ccccc2C(c2nnnn2Cc2ccccc2)N1CCc1ccccc1F (stereo unspecified) was read as pAkt inh inactive.
Screening Cc1cc(O)c2c(O)c3c(O)cccc3cc2c1 returned RXFP1 antag -33.
CC(=O)c1cccc(N(C(=O)c2csnn2)C(C(=O)NC2CCCC2)c2ccccc2)c1 (stereo unspecified) was read as gsp antag -7%, RXFP1 ag 2%, pAkt inh inactive, RXFP1 antag -80*, TSHR antagonist -13 and gsp ag 3%.
For CCc1nc2ccc(C(=O)NCCN3CCCC3)cn2c1N(C)Cc1ccc(OC)cc1 the results were pAkt inh inactive.
CCc1ccc(OCC(=O)N(Cc2ccc(C)cc2)Cc2ccco2)cc1 was read as RXFP1 ag 0% and RXFP1 antag -61*.
For Cc1nc(-c2ccc(S(=O)(=O)N(C)Cc3ccccc3)cc2)co1 the results were RXFP1 ag 1%.
For CCOC(=O)C1=C(C)NC(C)=C(C(=O)OCC)C1C(=O)OCC(=O)N1CC(C)OC(C)C1 (stereo unspecified) the results were gsp antag 9%, RXFP1 ag 3%, pAkt inh inactive, RXFP1 antag -3, TSHR antagonist 16 and gsp ag 5%.
`Cc1cc(/C=C2\SC(=S)NC2=O)c(C)n1-c1ccccc1` gave gsp antag -8%, RXFP1 ag 1%, pAkt inh inactive, RXFP1 antag inconclusive, TSHR antagonist -21 and gsp ag -1%[15.4 µM].
Nc1ccc2c(c1)C(=O)C(=O)c1ccccc1-2 was read as gsp antag inconclusive, RXFP1 ag 2%, pAkt inh inconclusive, RXFP1 antag -32, TSHR antagonist -79* and gsp ag 29%.
CCOc1ccccc1NC(=O)C(NCCc1ccc(OC)cc1)c1ccccc1 (stereo unspecified) was read as gsp antag inconclusive, RXFP1 ag -2%, pAkt inh inactive, RXFP1 antag -9, TSHR antagonist -73* and gsp ag 24%.
Screening CN(C(=O)CSc1ccc(S(=O)(=O)N2CCCCC2)cn1)c1ccccc1 returned gsp antag -4%, RXFP1 ag 0%, pAkt inh inactive, RXFP1 antag 4, TSHR antagonist -9 and gsp ag -7%.
Screening COc1ccc(C2C(C(=O)Nc3cc(C)on3)c3ccccc3C(=O)N2C)cc1 (stereo unspecified) returned gsp antag -4%, RXFP1 ag 4%, pAkt inh inactive, RXFP1 antag -8, TSHR antagonist 6 and gsp ag -20%.
For CCC(C(=O)NCCCc1ccccc1)n1nc(C)c2c(C)n(-c3ccccc3)nc2c1=O (stereo unspecified) the results were gsp antag -18%, RXFP1 ag 0%, pAkt inh inactive, RXFP1 antag -62*, TSHR antagonist 0 and gsp ag 10%.
`Cc1ccc(C)c(NC(=O)CSc2nc3nc(-c4cccs4)cc(C(F)(F)F)c3c(=O)[nH]2)c1` gave gsp antag -10%, RXFP1 ag inconclusive, pAkt inh inactive, RXFP1 antag -1, TSHR antagonist -28 and gsp ag 20µM*.
O=C(NCCc1ccccc1)c1cccnc1N1CCCCCC1 was read as gsp antag -6%, RXFP1 ag 3%, pAkt inh inactive, RXFP1 antag -2, TSHR antagonist -80* and gsp ag 5%.
`CCOC(=O)c1cccc(NC(=O)c2cccnc2)c1` gave gsp antag 5%, RXFP1 ag 0%, pAkt inh inactive, RXFP1 antag 0, TSHR antagonist 15 and gsp ag 6%.
N#Cc1c(-c2ccc([N+](=O)[O-])cc2)nc2n(c1=O)CCS2 was read as gsp antag -6%, RXFP1 ag 24%, pAkt inh inactive, RXFP1 antag 8, TSHR antagonist 2 and gsp ag 14µM*.
Screening Cc1cn2c(=O)c(S(=O)(=O)NC(C)c3ccccc3)c(C)nc2s1 (stereo unspecified) returned RXFP1 ag -2% and RXFP1 antag -4.
For CC1CCN(C(=O)CSc2ccc(-c3cccc([N+](=O)[O-])c3)nn2)CC1 the results were gsp antag 28µM*, RXFP1 ag 0%, pAkt inh inactive, RXFP1 antag -14, TSHR antagonist -15 and gsp ag 9%[15.4 µM].
